The whole screen tested about 71,000 compounds, of which about 1,300 (1.8%) were called active. Calls come from the whole dose curve. What follows is part of a selection rich in actives, with near analogues and random picks from the rest. Entries that show only a call come without a potency.
Potency is the fitted concentration of half-maximal effect.

The target of the assay is Beta-lactamase (Escherichia coli (strain K12)) (UniProt P00811). Nature of the assay: Promiscuous and Specific Inhibitors of AmpC Beta-Lactamase (assay without detergent). To be noted: AmpC nitrocefin hydrolysis, absorbance 480 nm, no detergent; series mostly up to 28.7 µM. As to the method: NIH Molecular Libraries Screening Centers Network [MLSCN]
Beta-lactamase (Escherichia coli (strain K12)), sequence (P00811 whole entry, looked up): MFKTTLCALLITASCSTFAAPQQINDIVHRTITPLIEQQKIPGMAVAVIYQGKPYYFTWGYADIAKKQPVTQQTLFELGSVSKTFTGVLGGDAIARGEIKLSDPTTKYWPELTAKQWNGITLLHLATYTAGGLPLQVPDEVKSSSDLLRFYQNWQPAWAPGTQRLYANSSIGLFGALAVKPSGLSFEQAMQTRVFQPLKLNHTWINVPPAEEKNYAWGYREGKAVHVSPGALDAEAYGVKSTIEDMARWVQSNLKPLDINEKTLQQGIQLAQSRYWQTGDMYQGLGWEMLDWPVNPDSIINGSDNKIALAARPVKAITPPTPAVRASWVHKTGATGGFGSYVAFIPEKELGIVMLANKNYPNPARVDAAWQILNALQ
NIH Chemical Genomics Center [NCGC]
PI Name: Shoichet, Brian K.
This aggregation profiling approach exploits the sensitivity of aggregate formation to detergent. Inhibition of b-lactamase is measured in the presence and absence of 0.01% Triton X-100. See Pubchem assay "Promiscuous and Specific Inhibitors of AmpC Beta-Lactamase (assay with detergent)" for related screen. Compounds that inhibit only in the absence of detergent are considered likely promiscuous aggregators.
A screen of 1,030 compounds was performed in Brian Shoichet's lab in 96-well format. AmpC activity was measured by following the absorbance at 480 nm. Nitrocefin is a chromogenic substrate: while nitrocefin is yellow (lmax 390 nm), the product of its hydrolysis is red (lmax 486 nm, 17,000 M-1). AmpC beta lactamase was provided by Brian Shoichet and Brian Feng, UCSF.
NCGC Assay Protocol Summary:
20 mM phosphate buffer, pH 7.0
Triton X-100: No Detergent screen: 0.0001%, Detergent screen: 0.01%.
Buffer in columns 3 and 4 as negative control (no enzyme).
5.3 nM AmpC in columns 1, 2, 5-48. Titration of UCSF compound 9 control (from 10 mM, then 1:2) pin-transferred to column 2. Column 1 is neutral (100% activity).
Six uL of reagents were dispensed to 1536-well Greiner black clear bottom plates. Compounds and controls (23 nL) were transferred via Kalypsys PinTool. The plates were incubated for 15 min at room temperature, and then 2 uL of 800 uM solution of nitrocefin was added to start the reaction. The plates were immediately transferred to and read every 20 seconds for 4 min on ViewLux (Perkin-Elmer) High-throughput CCD imager using 480 nm absorbance protocol. During dispense, reagent bottles were kept submerged into 4 deg C water bath.
Keywords: NIH Roadmap, MLSCN, MLI, MLSMR, qHTS, NCGC, AmpC Beta-Lactamase, Aggregation.
Turning to `CCOC(=O)c1sc(=S)n(-c2cccc(OC)c2)c1N`, the Potency entry is “inactive”.
The result for `CC1CCCC(C)N1CCCNC(=O)c1cc2c(=O)n(C)c3ccccc3c2n1C` (centres undefined) reads 3.16 µM [single pt active] (active); that for `Cc1ccc(C(=O)OCC(=O)NCc2ccc3c(c2)OCO3)s1`, “inactive”.
The same measure for `O=C(CN1C(=O)COc2ccccc21)NCCN1CCc2ccccc2C1`: “inactive”; for `O=C(NCCN1C(=O)C2C3C=CC(C3)C2C1=O)Nc1ccccn1` (centres undefined): 3.98 µM [single pt active] (active).
Take `Cc1ccc(OCc2nc(C#N)c(N3CCCC3)o2)cc1`: the Potency result is “inactive”.
Consider `COc1cccc2c(=O)n(CC(=O)N3CCCCCC3)ccc12`, for which the Potency entry is “inactive”.
The result for `Cc1nc2ccc(S(=O)(=O)NCC(=O)NCCN3CCCCC3C)cc2s1` (centres undefined) reads “inactive”; that for `O=c1nc2s/c(=C\c3ccco3)c(=O)n2nc1Cc1ccccc1`, “inactive”.
The result for `CCOC(=O)N1CCC(NC(=O)CCc2cn(C)c3ccccc23)CC1` reads “inactive”; that for `Cc1cc(N2C(=O)C(=O)/C(=C(/O)c3ccc(Cl)cc3)C2c2cccc(Br)c2)no1` (centres undefined), “inactive”.
The result for `CCn1c(=O)cc(OCC(=O)NCCCN2CCN(c3cccc(Cl)c3)CC2)c2ccccc21` reads “inactive”; that for `O=C(CSc1nc2cc3c(cc2c(=O)n1CCC1=CCCCC1)OCO3)NCc1ccco1`, 12.6 µM (active); that for `Cc1nc2ccc(S(=O)(=O)NCC(=O)O)cc2s1`, “inactive”.
Turning to `O=C(O)c1c(Br)c(Br)c(Br)c(Br)c1C1c2ccc(O)cc2Oc2cc(O)ccc21`, the Potency was 0.158 µM (active).
In the case of `C=C1c2cc(CC)ccc2NC(=O)N1c1ccc(C)cc1`, the Potency is 3.98 µM [single pt active] (active).
The same measure for `NC(=O)c1ccc(OC[C@H](O)CN2CC=C(c3ccc(F)cc3)CC2)cc1`: “inactive”; for `COc1ccc(C(CNC(=O)c2cccnc2SC)N2CCOCC2)cc1` (centres undefined): “inactive”.
The result for `Cc1ccc(OCC(=O)Nc2ccc(-c3nnc(-c4ccco4)o3)cc2)cc1` reads “inactive”; that for `COc1ccccc1N1CCN(c2nc3ccccc3n3nnnc23)CC1`, “inactive”; that for `O=C(NCc1cccs1)C1CCN(S(=O)(=O)c2ccc3c(c2)OCCO3)CC1`, “inactive”.
The result for `CCOc1ccc(CN(Cc2ccco2)C(c2cccs2)c2nnnn2C(C)(C)C)cc1` (centres undefined) reads “inactive”.
On to `O=C(CCCn1c(SCC(=O)c2ccc(F)cc2)nc2ccccc2c1=O)NCc1ccco1`, for which the Potency result was “inactive”.
The result for `Cc1ccnc(SCCn2c(N(C)Cc3ccccc3)nc3c2c(=O)n(C)c(=O)n3C)n1` reads “inactive”.
The result for `CCOC(=O)c1c(NC(=O)CCC(=O)NCc2ccco2)sc2c1CCCC2` reads “inactive”; that for `Cc1ccccc1S(=O)(=O)Cc1ccc(C(=O)NCCN2CCCCC2C)o1` (centres undefined), “inactive”.
The same measure for `CCOc1ccc(S(=O)(=O)n2ccnc2)c2ccccc12`: 3.98 µM [single pt active] (active).
Take `Oc1ccc(O)c2c(O)cccc12`: the Potency is 0.631 µM (active).
`N#Cc1ccccc1-n1c(N)c(C(=O)N2CCCC2)sc1=S`: the Potency entry was “inactive”.
The same measure for `CN(C)c1nc(N)nc(CSc2nnnn2-c2cccc3ccccc23)n1`: “inactive”; for `Cc1ccc(C2CC(c3cccc(Br)c3)n3nc(N)nc3N2)cc1` (centres undefined): “inactive”.
The result for `COc1ccc(-c2nc(CS(=O)CC(=O)NCc3ccccn3)c(C)o2)cc1` (centres undefined) reads 1.26 µM [single pt active] (active).
The result for `CCOc1ccc(NC(=O)CCC(=O)n2nc(C)cc2C)cc1` reads “inactive”.
For the compound `CCn1cc(C(=O)NC2CCCCCC2)c(=O)c2cc(S(=O)(=O)N3CCCCC3)ccc21`, the Potency is 3.98 µM [single pt active] (active).
For the compound `Cc1ccc(C(=O)NCC(=O)O)cc1S(=O)(=O)N1CCCCC1`, the Potency entry was “inactive”.
The same measure for `O=C(NC1CCCCC1)C1CCCN(S(=O)(=O)c2cccs2)C1` (centres undefined): “inactive”; for `COC(=O)c1sc(NC(=O)c2ccc(OC)cc2OC)nc1C`: “inactive”.
`Cn1c(=O)[nH]c(=O)c2c1nc(CN(Cc1ccccc1)Cc1ccccc1)n2CCN1CCOCC1`: the Potency entry is “inactive”.
On to `CCOC(=O)NCc1ccc2c(c1)OCO2`, for which the Potency entry is “inactive”.
The result for `CCOC(=O)CSc1nc2c(sc(=S)n2CCc2ccccc2)c(=O)n1Cc1ccco1` reads “inactive”.
The same measure for `CCOC(=O)c1ccc(NC(=O)CS(=O)(=O)c2cn(CC)c3ccccc23)cc1`: “inactive”; for `CCOc1ccccc1C1CC(c2ccc(Cl)cc2)Nc2nc(N)nn21` (centres undefined): “inactive”.
The result for `CCOc1ccc(Cn2nnc(C(=O)NCc3ccccc3)c2N)cc1` reads 3.16 µM [single pt active] (active).
In the case of `Cn1c(C(=O)N2CCC(C(N)=O)CC2)cc2c(=O)n(C)c3ccccc3c21`, the Potency result was “inactive”.
Take `Cn1c(=O)oc2cc(S(=O)(=O)N3CCC(C(=O)Nc4ccc(OC(F)(F)F)cc4)CC3)ccc21`: the Potency entry is “inactive”.
The same measure for `O=c1cc(-c2ccc(O)c(O)c2)oc2cccc(O)c12`: “inactive”; for `O=C(NCc1ccco1)c1nc2ncccn2n1`: “inactive”.
The result for `COc1cc2ccccc2cc1C(=O)Nc1ccc(S(=O)(=O)Nc2cc(C)on2)cc1` reads “inactive”.
The result for `Cc1nc(-c2ccc(NC(=O)c3cccs3)cc2)cs1` reads “inactive”.
For `Cc1ccc(C2CC(c3cccc(C)c3)n3nc(N)nc3N2)cc1` (centres undefined), the Potency is 3.98 µM [single pt active] (active).
The result for `CNC(=O)CSc1nnnn1-c1ccc(C)cc1C` reads “inactive”.
The same measure for `CS(=O)(=O)N1CCC2(CC1)CN(Cc1cc(C(F)(F)F)cc(C(F)(F)F)c1)C2`: “inactive”.
The same measure for `O=C(c1csnn1)N1CCC[C@@]2(CCN(c3cccc(-c4ccccc4)c3)C2)C1`: “inactive”.
For the compound `CC1=CC(=O)C2=C(C)C[C@H](O)[C@@H]3[C@@H](OC(=O)[C@H]3C)[C@H]12`, the Potency result is “inactive”.
The same measure for `CC(=O)OC(C(=O)NCCc1ccccc1)c1cccnc1` (centres undefined): “inactive”; for `COC(=O)c1c(NC(=O)CSc2nc3c(c(=O)n(C)c(=O)n3C)n2C(C)C)sc(C)c1C`: “inactive”; for `O=C(COC(=O)c1ccc(Oc2ccccc2)cc1)Nc1nnc(-c2ccccc2)o1`: 15.8 µM (active).
The result for `CCOc1ccc(N(CC(=O)OC)S(=O)(=O)c2c(C)noc2C)cc1` reads “inactive”.
The same measure for `COC(=O)[C@H](C)NC(=O)Nc1ccc(OC(F)(F)F)cc1`: “inactive”; for `CCOc1ccc(Cn2nnc(C(=O)Nc3ccc(OC)cc3OC)c2N)cc1`: “inactive”; for `Cc1c2cn[nH]c(=O)c2c(C)n1Cc1ccc(F)cc1`: “inactive”.
As for `O=C(O)CCCC(=O)Nc1ccccc1-n1ccnc1`, the Potency entry is “inactive”.
The result for `C=C(C)Cn1c(SCC(=O)NCc2ccco2)nc2sc3c(c2c1=O)CCC3` reads “inactive”.
The result for `COc1cc(C2C(C(=O)Nc3ccccc3OC)=C(C)Nc3ncnn32)ccc1O` (centres undefined) reads 3.98 µM [single pt active] (active).
